These results are taken from PubChem BioAssay (NCATS).

Results filed as inconclusive are left out. Where a call stands in place of a potency, no number is given. Active and inactive are the calls of the source. Calls come from the whole dose curve; as a rule, active = well fitted curve in the direction sought with a large enough effect; inconclusive = small, poorly fitted or top-dose-only effect, or another doubt; inactive = no such curve, though single readings can be large; an effect the other way counts as inactive or inconclusive.

Experiment [1] is described as follows: qHTS Assay for Identifying Gametocytocidal Compounds (AID 743244).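 Note: actives lower the fluorescent signal which means gametocytes are killed.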 The note with it: P. falciparum 3D7 stage III-V gametocytes, alamarBlue, 72 h; max response: stronger effect = lower value. The gist of the method:
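Stage III–V gametocytes of P. falciparum 3D7 were seeded at 20,000 cells/well onto pre-dispensed compounds. After 72 h, 37 °C, 5% CO2, alamarBlue was added for another 24 h.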
(In qHTS, concentration-response curves come from the screen itself.)

Experiment [2] can be described thus: qHTS assay for measurement of the activity of small molecule inhibitors on Zika virus induced Caspase-3 activity in human iPSC derived neural progenitor cells (hNPCs) (AID 1224857). Note: nearly all actives have a fitted effect of over 65% in size. Summed up:
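Values are percent inhibition of virus-induced caspase-3/7 signal, scaled between uninfected cells and ZIKV-infected cells. Infection used 2 FFU/cell for 6 h after 1 h compound exposure.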

Consider `C[C@@H](O)[C@H]1C(=O)N2C(C(=O)O)=C([C@H]3CCCO3)S[C@H]12`, for which the max response in experiment [1] is -9.42% (inactive). Also, the Potency entry in experiment [2] was “inactive”.
In the case of `Cc1ccc(-c2ncc(Cl)cc2-c2ccc(S(C)(=O)=O)cc2)cn1`, the max response in experiment [1] was 12.8% (inactive). For the same molecule, in experiment [2], the Potency result was “inactive”.
Regarding `C[C@H]1O[C@@H](O[C@H]2CC[C@@]3(C)[C@H](CC[C@@H]4[C@@H]3C[C@@H](O)[C@]3(C)[C@@H](C5=CC(=O)OC5)CC[C@]43O)C2)C[C@H](O)[C@@H]1O[C@H]1C[C@H](O)[C@H](O[C@H]2C[C@H](O)[C@H](O[C@@H]3O[C@H](CO)[C@@H](O)[C@H](O)[C@H]3O)[C@@H](C)O2)[C@@H](C)O1`, the max response in experiment [1] is -0.158% (inactive). Besides, the Potency entry in experiment [2] was “inactive”.
Consider `O=C(Nc1ccc([N+](=O)[O-])cc1)Nc1ccc([N+](=O)[O-])cc1`, for which, in experiment [1], the max response was 3.29% (inactive). In experiment [2], the Potency result was “inactive”.
As to `O=C(O)CCNC(=O)c1ccccc1`, the max response in experiment [1] is 7.27% (inactive). The Potency result in experiment [2] is “inactive”.
As to `O=C(CCCN1CC=C(n2c(=O)[nH]c3ccccc32)CC1)c1ccc(F)cc1`, in experiment [1], the max response was 7.51% (inactive). Besides, the Potency result in experiment [2] is “inactive”.
